About 79,000 compounds went through this panel and 15% of them were active in at least one assay; those are over-represented in the sample as a whole. Unmarked numbers belong to inactive results. Activity calls are given as the source filed them. Rule as the data show it: active = growth inhibition above about 70%; inactive = the rest.
Experiment: NCI Yeast Anticancer Drug Screen. Data for the bub3 strain (AID 167)
Conditions: S. cerevisiae bub3 mutant strain, at 50.0 µM, hits give high values
Experimental: Growth inhibition of yeast strains with defined genetic alterations is measured as a screen for potential anti-cancer activity. Selected strains with alterations in DNA damage repair or cell cycle control were exposed to compounds and growth inhibition was measured relative to vehicle treated controls. The strain used in this assay is bub3

SMILES | growth inhibition
ClCC(Cl)C1CCC(Cl)C(Cl)C1 (stereo not given) | 8.65%
Nc1ncnc(Nc2ccc(C(F)(F)F)cc2)n1 | 25.6%
CN(C(=S)S(=O)(=O)C12CC3CC(CC(C3)C1)C2)c1ccccc1 | 17.5%
O=Cc1ccc(F)cc1 | -10.6%
Clc1ccc(/C=C/c2ccccn2)cc1 | 7.5%
OC(CCN1CCCCC1)(c1ccccc1)c1ccccc1 | -20.2%
CC(=O)OC/C(C)=C\CC(C)COC(C)=O (stereo not given) | -18.6%
O=c1cc(Cl)nc2ccccn12 | -3.85%
O=C(Nc1c(Cl)cc(Cl)cc1Cl)ON=C1CCCCC1 | 15.5%
C[C@H](CCC[C@H](C)OS(=O)(=O)c1ccccc1)OS(=O)(=O)c1ccccc1 | -8.15%
CN=S(=O)(OCCCCCOS(=O)(=NC)c1ccc(C)cc1)c1ccc(C)cc1 (stereo not given) | -41.3%
CCCCCCCCCCCCCC/C=C\C(CC(=O)O)C(=O)O (stereo not given) | -28.4%
COC1(OC)C2(Cl)C(Cl)=C(Cl)C1(Cl)C1COCC12 (stereo not given) | 22.2%
CCN(C(C)=O)c1ccc([N+](=O)[O-])cc1 | 3.05%
CC(=O)[C@@]1(O)CC[C@H]2[C@@H]3CC[C@@H]4CC(=O)CC[C@]4(C)[C@H]3[C@@H](O)C[C@@]21C | 11.1%
C#CCSc1nnnn1-c1ccccc1 | 15.8%
Cc1ccc(S(=O)(=O)NC(=O)NCCSSCCNC(=O)NS(=O)(=O)c2ccc(C)cc2)cc1 | 18.6%
CCCCCCCCCc1ccc(OC(C)=O)cc1 | 94.2% (active)
COC1OC(C(COC(C)=O)OC(C)=O)C(OC(C)=O)C(OC(C)=O)C1OC(C)=O (stereo not given) | 52.2%
Cc1cc2c(C(C)C)c(O)c(O)c(C=Nc3ccccc3[N+](=O)[O-])c2c(O)c1-c1c(C)cc2c(C(C)C)c(O)c(O)c(C=Nc3ccccc3[N+](=O)[O-])c2c1O | -17.4%

SMILES | growth inhibition
CCNC(=O)OCCc1c2ccccc2nc2ccccc12 | 12.7%
Nc1ncnc2c1ncn2C1OC(CO)C2OC21 (stereo not given) | -5.95%
CCCCCCCCCCCCSC1=C(Cl)C(=O)C(OC)=C(OC)C1=O | -7.2%
Cc1cc(Nc2ccc3c(c2)OCO3)c2cc3c(cc2n1)OCO3 | -0.5%
O=C1NC(=O)C(c2ccccc2)O1 (stereo not given) | 18.8%
CC(C)(C)NCCC(O)c1cc(C(F)(F)F)nc2c(C(F)(F)F)cccc12 (stereo not given) | -11.9%
CCOS(=O)(=O)c1ccc([N+](=O)[O-])cc1 | 5.2%
O=S(=O)(O)c1ccc(O)c(C2CCCCC2)c1 | -12.2%
CN1CCCN(C(c2ccccc2)c2ccc(Br)cc2)CC1 (stereo not given) | 30.9%
COc1cc(-c2ccc(NC(=O)CC(C)=O)c(OC)c2)ccc1NC(=O)CC(C)=O | 5.95%
c1ccc2c(NCCCN3CCN(CCCNc4c5ccccc5nc5ccccc45)CC3)c3ccccc3nc2c1 | 22.2%
C=COC(=O)CCOCC(CC)CCCC (stereo not given) | -4.55%
C=CCC(OC(C)=O)c1ccc(C(C)C)cc1 (stereo not given) | -0.5%
C=CC(C)C(C)(C)O (stereo not given) | -13.5%
O=C(CCCl)OCCOc1ccccc1 | -18.5%
COc1c(CNC(=O)CCl)cc2[nH]c(C)cc2c1CNC(=O)CCl | 9.7%
O=C(O)Cc1ccccn1 | -28.8%
CC1(c2ccccc2)CO1 (stereo not given) | -14.9%
CCOC(=O)CO | 17.2%
Nc1cc(N)ncn1 | -10.1%

— PubChem BioAssay (NCI)
